Data published in PubChem BioAssay.
“And” between values parts separate entries of the source, which are not always exact repeats. Equal values may be shown once. Results filed as inconclusive are left out. The source made the active and inactive calls.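 Rule for the calls, unless noted: active = normalized viability below 100% at a tested concentration; inactive = the rest.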

Experiments:
[1] = viability loss in pontine glioma line – cell-based, SU-DIPG-XXV, MIPE5.0, CellTiter-Glo, qHTS, dose response (AID 1347065; cut-off not given, nearly all actives have AC50 up to about 26 µM;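 note: cells exposed to compound for 48 hours before ATP readout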); details: CellTiter-Glo ATP luminescence
[2] = SU-DIPG-VI glioma cell viability, MIPE4.0 library, CellTiter-Glo luminescence, qHTS (AID 1347066; cut-off not given, nearly all actives have AC50 up to about 30 µM;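 note: cells exposed to compound for 48 hours before readout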); details: CellTiter-Glo ATP luminescence
[3] = JHH-DIPG-1 glioma cell viability, MIPE5.0 library, CellTiter-Glo luminescence, qHTS (AID 1347067; cut-off not given, nearly all actives have AC50 up to about 26 µM;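 note: cells exposed to compound for 48 hours before readout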); details: JHH-DIPG-1 glioma viability, CellTiter-Glo ATP luminescence
[4] = SU-DIPG-XXV glioma cell viability, MIPE5.0 library, qHTS (AID 1347068; cut-off not given, nearly all actives have IC50 up to about 30 µM)
[5] = sensitizers of A549 cells to miR-34 induction, primary screen, imaging, A549 dox-inducible miR-34, nuclei and caspase counts (AID 1347080;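 active = compounds whose cell count with miR-34 switched on is under 0.7 times the count with it off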); details: A549 miR-34 inducible, Hoechst nuclei count, 48 h
[6] = phospholipid biosynthesis inhibitors in animal cells, primary screen, cell-based, LOPAC library, screen 4 (AID 1347384; call rule not given here); details: phospholipid biosynthesis inhibition screen, at 10 µM
[7] = survival rescue of mitochondrial mutant cells in low glucose, primary screen, MELAS cybrids, Rieske KO mouse fibroblasts, CellTiter-Glo (AID 1508586;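 active = mean z-score across replicates of 1.96 or higher in either the MELAS or the Rieske mutant cell line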;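 note: z relative to plate mean and SD of compound and empty wells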)
[8] = ovarian cancer cell viability with rucaparib, profiling panel, oncology-focused library, rucaparib conditional (AID 1508598); details: patient-derived ovarian cancer cells, CellTiter-Glo viability, 144 h, stronger effect = lower value
[9] = molecular target: NAD(+) hydrolase SARM1 (Homo sapiens) (UniProt Q6SZW1); assay: SARM1 TIR NADase inhibitors, cell lysate, NAD-Glo luminescence (AID 1508614;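 active = compound whose remaining NAD level is above about 45 nM, limit read from the data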;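 note: higher remaining NAD means stronger inhibition of SARM1 NADase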); details: SAM-TIR HEK293T lysate NADase, at 1 µM, stronger effect = higher value
NAD(+) hydrolase SARM1 (Homo sapiens), sequence (Q6SZW1 whole entry, looked up, the tested form may be a part): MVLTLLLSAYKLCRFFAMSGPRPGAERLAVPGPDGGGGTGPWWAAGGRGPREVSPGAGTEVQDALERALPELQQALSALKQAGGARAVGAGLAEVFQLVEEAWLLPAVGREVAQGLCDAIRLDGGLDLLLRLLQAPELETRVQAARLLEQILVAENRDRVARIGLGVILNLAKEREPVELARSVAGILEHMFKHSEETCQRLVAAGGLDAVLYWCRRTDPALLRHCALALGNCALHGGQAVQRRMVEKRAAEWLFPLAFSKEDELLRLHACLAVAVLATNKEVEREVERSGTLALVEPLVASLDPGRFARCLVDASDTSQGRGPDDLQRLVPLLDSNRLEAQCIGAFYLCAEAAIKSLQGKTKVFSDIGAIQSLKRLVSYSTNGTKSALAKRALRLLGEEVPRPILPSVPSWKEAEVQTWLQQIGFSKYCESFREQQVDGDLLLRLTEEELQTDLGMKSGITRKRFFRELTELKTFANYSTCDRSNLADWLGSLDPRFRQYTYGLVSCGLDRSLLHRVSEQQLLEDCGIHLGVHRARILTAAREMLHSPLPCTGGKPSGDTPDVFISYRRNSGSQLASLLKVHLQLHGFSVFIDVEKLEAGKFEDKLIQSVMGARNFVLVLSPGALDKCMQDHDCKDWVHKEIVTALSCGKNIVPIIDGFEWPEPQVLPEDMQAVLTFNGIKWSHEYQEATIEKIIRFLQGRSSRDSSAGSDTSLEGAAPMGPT

[10] = molecular target: Mitogen-activated protein kinase 7 (Homo sapiens) (UniProt Q13164); assay: ERK5 transactivation activators in reporter cells, primary screen, cell-based, HTS (AID 1508626;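 active = luciferase signal above three times the same-plate solvent-only control wells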;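 note: luciferase driven by Gal4-ERK5 fusion binding five Gal4 sites before minimal TATA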); details: HeLa Gal4-ERK5 transactivation, 18 h, at 5 µM, stronger effect = higher value
Mitogen-activated protein kinase 7 (Homo sapiens), sequence (Q13164 whole entry, looked up, the tested form may be a part): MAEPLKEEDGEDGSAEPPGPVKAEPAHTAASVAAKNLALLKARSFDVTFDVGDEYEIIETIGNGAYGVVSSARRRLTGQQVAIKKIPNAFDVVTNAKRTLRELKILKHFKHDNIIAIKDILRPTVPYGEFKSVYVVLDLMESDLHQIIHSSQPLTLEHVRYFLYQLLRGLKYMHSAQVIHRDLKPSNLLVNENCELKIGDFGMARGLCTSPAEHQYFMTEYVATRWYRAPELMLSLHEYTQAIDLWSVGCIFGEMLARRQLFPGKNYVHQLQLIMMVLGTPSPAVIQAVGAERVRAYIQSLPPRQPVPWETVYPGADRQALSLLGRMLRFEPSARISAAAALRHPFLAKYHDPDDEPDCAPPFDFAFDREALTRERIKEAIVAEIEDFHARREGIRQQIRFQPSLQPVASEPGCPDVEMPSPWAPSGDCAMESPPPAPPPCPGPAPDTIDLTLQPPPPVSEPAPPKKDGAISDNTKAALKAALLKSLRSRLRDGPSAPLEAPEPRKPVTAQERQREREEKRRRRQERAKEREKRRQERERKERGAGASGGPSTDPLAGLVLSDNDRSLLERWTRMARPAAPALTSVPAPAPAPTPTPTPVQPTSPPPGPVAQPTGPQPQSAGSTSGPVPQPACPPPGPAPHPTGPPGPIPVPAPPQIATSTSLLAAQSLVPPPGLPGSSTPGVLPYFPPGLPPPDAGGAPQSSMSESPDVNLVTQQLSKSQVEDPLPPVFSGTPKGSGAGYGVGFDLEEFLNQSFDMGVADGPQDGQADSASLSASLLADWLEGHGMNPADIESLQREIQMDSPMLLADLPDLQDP

[11] = viability rescue of complex I mutant cybrids, primary screen, cell-based, galactose medium, ATP luminescence (AID 1645843;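 active = z-score of at least 1.8 in each of two replicates, scored against plate mean and spread of sample wells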;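 note: positive z means more ATP and so rescue of galactose-driven cybrid death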); details: complex I mutant cybrid cells, 72 h, stronger effect = higher value
[12] = LFS_MB_P medulloblastoma growth inhibition, cell-based, chromothripsis tumors, cisplatin or BGB combos (AID 1671449; in the data active = inhibition above about 80%;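 note: cells exposed for 96 hours; 0% = vehicle DMSO and 100% = killing by high DMSO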); details: LFS_MB_P medulloblastoma cells
[13] = HDN33 neuroblastoma growth inhibition, cell-based, chromothripsis tumors, cisplatin or BGB combos (AID 1671450; in the data active = inhibition above about 80%;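 note: cells exposed to compound for four days; 0% = vehicle DMSO and 100% = cell killing by high DMSO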); details: HDN33 neuroblastoma cells, stronger effect = higher value
[14] = ICB984 medulloblastoma cell growth inhibition, synergistic combos for chromothripsis tumors, cisplatin or BGB combos (AID 1671451; call rule not given here;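 note: cells exposed for 96 hours before readout; 0% = vehicle DMSO and 100% = killing by high DMSO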); details: ICB984 medulloblastoma cells, drug combinations, stronger effect = higher value
[15] = LFS_MB_1R medulloblastoma cell growth inhibition, synergistic combos for chromothripsis tumors, cisplatin or BGB combos (AID 1671452; in the data active = inhibition above about 80%;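 note: cells exposed for 96 hours before readout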); details: LFS_MB_1R medulloblastoma cells, stronger effect = higher value
[16] = HTB85 osteosarcoma cell growth inhibition, synergistic combos for chromothripsis tumors, BGB or cisplatin IC20 combos (AID 1671453; in the data active = inhibition above about 80%;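 note: cells exposed for 96 hours before readout; 0% = vehicle DMSO and 100% = high DMSO killing control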); details: HTB85 osteosarcoma cells, drug combinations, stronger effect = higher value
[17] = CRL2098 osteosarcoma cell growth inhibition, synergistic combos for chromothripsis tumors, BGB or cisplatin IC20 combos (AID 1671454; in the data active = inhibition above about 80%;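 note: cells exposed for 96 h before readout; 0% = vehicle DMSO and 100% = killing by high DMSO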); details: CRL2098 osteosarcoma cells, drug combinations, stronger effect = higher value
[18] = HD-MB03 medulloblastoma cell growth inhibition, synergistic combos for chromothripsis tumors, BGB or cisplatin IC20 combos (AID 1671455; in the data active = inhibition above about 83%;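 note: 0% = vehicle DMSO and 100% = high DMSO as cytotoxic control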); details: HD-MB03 medulloblastoma cells, stronger effect = higher value
[19] = measured here: combination with BGB IC40, at 0.05 µM

NC(=O)NO
outcome [1]: inactive
outcome [2]: inactive
outcome [3]: inactive
outcome [4]: inactive
fold change ([5]; stronger effect = lower value, cell number ratio, induced over uninduced): 0.975 (inactive) and 0.894 (inactive) and 0.861 (inactive)
fold change ([5]; measured here: relative caspase fold change +Dox/-Dox): 1.12 and 0.968 and 1.05
cell count ([5]; measured here: total cells with miR-34 induction, stronger effect = lower value): 10300 and 8660 and 7880
cell count ([5]; measured here: total cells without miR-34 induction): 10600 and 9680 and 9160
outcome [6]: inactive
z-score ([7]; MELAS cybrid survival, CellTiter-Glo 48 h, stronger effect = higher value): -0.326 (inactive)
z-score ([7]; Rieske KO mouse fibroblast survival, CellTiter-Glo 72 h): 0.485
viability ([8]; at 0.000305 µM, OCI-C5x cells, with rucaparib 10 µM, 100% = cells with rucaparib alone): 105% (inactive)
viability ([8]; at 0.000305 µM, OCI-C5x cells, without rucaparib): 113% (inactive)
viability ([8]; at 0.000305 µM, OCI-P5x cells, with rucaparib 20 µM, 100% = cells with rucaparib alone): 95.9% (active)
viability ([8]; at 0.000305 µM, OCI-P5x cells, without rucaparib): 97.6% (active)
viability ([8]; at 0.00122 µM, OCI-C5x cells, with rucaparib 10 µM, 100% = cells with rucaparib alone): 111% (inactive)
viability ([8]; at 0.00122 µM, OCI-C5x cells, without rucaparib): 112% (inactive)
viability ([8]; at 0.00122 µM, OCI-P5x cells, with rucaparib 20 µM, 100% = cells with rucaparib alone): 98.6% (active)
viability ([8]; at 0.00122 µM, OCI-P5x cells, without rucaparib): 102% (inactive)
viability ([8]; at 0.00488 µM, OCI-C5x cells, with rucaparib 10 µM, 100% = cells with rucaparib alone): 105% (inactive)
viability ([8]; at 0.00488 µM, OCI-C5x cells, without rucaparib): 104% (inactive)
viability ([8]; at 0.00488 µM, OCI-P5x cells, with rucaparib 20 µM, 100% = cells with rucaparib alone): 101% (inactive)
viability ([8]; at 0.00488 µM, OCI-P5x cells, without rucaparib): 109% (inactive)
viability ([8]; at 0.0195 µM, OCI-C5x cells, with rucaparib 10 µM, 100% = cells with rucaparib alone): 104% (inactive)
viability ([8]; at 0.0195 µM, OCI-C5x cells, without rucaparib): 115% (inactive)
viability ([8]; at 0.0195 µM, OCI-P5x cells, with rucaparib 20 µM, 100% = cells with rucaparib alone): 106% (inactive)
viability ([8]; at 0.0195 µM, OCI-P5x cells, without rucaparib): 109% (inactive)
viability ([8]; at 0.0781 µM, OCI-C5x cells, with rucaparib 10 µM, 100% = cells with rucaparib alone): 116% (inactive)
viability ([8]; at 0.0781 µM, OCI-C5x cells, without rucaparib): 106% (inactive)
viability ([8]; at 0.0781 µM, OCI-P5x cells, with rucaparib 20 µM, 100% = cells with rucaparib alone): 106% (inactive)
viability ([8]; at 0.0781 µM, OCI-P5x cells, without rucaparib): 116% (inactive)
viability ([8]; at 0.313 µM, OCI-C5x cells, with rucaparib 10 µM, 100% = cells with rucaparib alone): 109% (inactive)
viability ([8]; at 0.313 µM, OCI-C5x cells, without rucaparib): 114% (inactive)
viability ([8]; at 0.313 µM, OCI-P5x cells, with rucaparib 20 µM, 100% = cells with rucaparib alone): 103% (inactive)
viability ([8]; at 0.313 µM, OCI-P5x cells, without rucaparib): 110% (inactive)
viability ([8]; at 1.25 µM, OCI-C5x cells, with rucaparib 10 µM, 100% = cells with rucaparib alone): 102% (inactive)
viability ([8]; at 1.25 µM, OCI-C5x cells, without rucaparib): 116% (inactive)
viability ([8]; at 1.25 µM, OCI-P5x cells, with rucaparib 20 µM, 100% = cells with rucaparib alone): 96.8% (active)
viability ([8]; at 1.25 µM, OCI-P5x cells, without rucaparib): 110% (inactive)
viability ([8]; at 5 µM, OCI-C5x cells, with rucaparib 10 µM, 100% = cells with rucaparib alone): 105% (inactive)
viability ([8]; at 5 µM, OCI-C5x cells, without rucaparib): 114% (inactive)
viability ([8]; at 5 µM, OCI-P5x cells, with rucaparib 20 µM, 100% = cells with rucaparib alone): 109% (inactive)
viability ([8]; at 5 µM, OCI-P5x cells, without rucaparib): 111% (inactive)
remaining NAD [9]: 10 nM (inactive)
luciferase signal [10]: 44 AU (inactive)
z-score [11]: 0.03 (inactive)
inhibition ([12]; at 0.5 µM, stronger effect = higher value): -32.5% (inactive)
inhibition ([12]; measured here: combination with BGB IC20, at 0.005 µM): -13.7%
inhibition ([12]; measured here: combination with BGB IC40, at 0.005 µM): 33.3%
inhibition [12, 19]: -4.05%
inhibition ([12]; measured here: combination with cisplatin, at 0.5 µM, stronger effect = higher value): -74.7%
inhibition ([12]; measured here: combination with cisplatin, at 5 µM, stronger effect = higher value): 7.33%
inhibition ([13]; BGB combo, at 5 µM): 4.14%
inhibition ([13]; at 0.5 µM): -0.11% (inactive)
inhibition ([13]; cisplatin combo, at 5 µM): 7.9%
inhibition ([13]; measured here: with BGB IC20 combination, at 0.5 µM): 1.89%
inhibition ([13]; measured here: with cisplatin IC20 combination, at 0.5 µM): -0.484%
inhibition ([13]; single agent, at 5 µM): 3.76%
inhibition ([14]; BGB IC20 combo, at 0.005 µM): -9.77%
inhibition ([14]; BGB IC40 combo, at 0.005 µM): -3.4%
inhibition ([14]; BGB IC40 combo, at 0.05 µM): -15.1%
inhibition ([14]; at 0.5 µM): -0.36% (inactive)
inhibition ([14]; cisplatin combo, at 0.05 µM): -15.1%
inhibition ([14]; cisplatin combo, at 0.5 µM): -15.2%
inhibition ([14]; cisplatin combo, at 5 µM): -5.34%
inhibition ([14]; measured here: 5 uM single agent, at 5 µM): -13.7%
inhibition ([15]; at 0.5 µM): -11.7% (inactive)
inhibition [15, 19]: -14.3%
inhibition ([15]; measured here: combination with cisplatin, at 0.5 µM): 23.3%
inhibition ([15]; measured here: combination with cisplatin, at 5 µM): 27.3%
inhibition ([16]; at 0.5 µM): 4.31% (inactive)
inhibition ([16]; measured here: with BGB IC20, at 0.5 µM): -11.6%
inhibition ([16]; measured here: with BGB IC20, at 5 µM): 7.32%
inhibition ([16]; measured here: with cisplatin IC20, at 0.5 µM): -0.499%
inhibition ([16]; measured here: with cisplatin IC20, at 5 µM): 13.2%
inhibition ([16]; single agent, at 5 µM): 18.4%
inhibition ([17]; at 0.5 µM): -5.49% (inactive)
inhibition ([17]; measured here: combination with BGB at IC20, at 0.5 µM): -9.56%
inhibition ([17]; measured here: combination with cisplatin at IC20, at 0.5 µM): 4.43%
inhibition ([18]; at 0.5 µM): -4.93% (inactive)
inhibition ([18]; measured here: combo with BGB at IC20, at 0.5 µM): -2.45%
inhibition ([18]; measured here: combo with cisplatin at IC20, at 0.5 µM): -8.29%
